KCNQ2 pot: potentiators of rat KCNQ2 potassium channel; CHO-K1 KCNQ2, FluxOR thallium flux fluorescence; hits give high values; B-score at 10 µM; 310,000 compounds, 0.54% hits; Potassium voltage-gated channel subfamily KQT member 2 (Rattus norvegicus), O88943; AID 2239, 2010;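 active = fluorescence ratio B-score at least 3 SD of library B-scores, with initial fluorescence B-score within 3 of them, cut at about 5.3 in these data; same plate scores as AID 2156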;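 also: B-score of peak minus minimum over baseline fluorescence ratio after K+ and Tl+ stimulus; positive B-score means potentiation of KCNQ2 with more thallium influx and brighter signal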
Target sequence (O88943 whole entry, looked up): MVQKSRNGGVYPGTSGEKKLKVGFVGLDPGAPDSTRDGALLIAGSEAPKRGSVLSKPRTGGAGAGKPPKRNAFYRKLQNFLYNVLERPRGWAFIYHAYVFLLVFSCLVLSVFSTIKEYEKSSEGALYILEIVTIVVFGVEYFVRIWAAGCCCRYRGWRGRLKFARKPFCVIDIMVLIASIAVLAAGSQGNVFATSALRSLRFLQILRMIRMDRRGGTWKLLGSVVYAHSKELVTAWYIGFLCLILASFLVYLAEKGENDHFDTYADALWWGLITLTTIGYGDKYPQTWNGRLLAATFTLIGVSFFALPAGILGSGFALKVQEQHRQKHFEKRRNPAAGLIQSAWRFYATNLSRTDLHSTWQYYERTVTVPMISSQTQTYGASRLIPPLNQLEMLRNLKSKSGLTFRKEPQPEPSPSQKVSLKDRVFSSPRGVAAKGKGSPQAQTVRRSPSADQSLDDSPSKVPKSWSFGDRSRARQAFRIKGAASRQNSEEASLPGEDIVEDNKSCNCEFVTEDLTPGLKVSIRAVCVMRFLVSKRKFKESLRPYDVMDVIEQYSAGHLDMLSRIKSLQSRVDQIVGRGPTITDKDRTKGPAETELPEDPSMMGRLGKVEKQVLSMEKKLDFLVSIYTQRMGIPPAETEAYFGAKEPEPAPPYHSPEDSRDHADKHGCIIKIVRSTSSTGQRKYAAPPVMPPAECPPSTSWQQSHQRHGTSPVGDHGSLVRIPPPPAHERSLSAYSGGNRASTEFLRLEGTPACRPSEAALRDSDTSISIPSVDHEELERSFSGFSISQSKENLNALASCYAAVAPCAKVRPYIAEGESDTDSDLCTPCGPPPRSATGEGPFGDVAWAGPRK
KCNQ2 inh: rat KCNQ2 potassium channel inhibitors, primary screen, cell-based, CHO-K1, FluxOR thallium flux, B-score; AID 2156, 2009; B-score at 10 µM; 310,000 compounds, 1.1% hits; Potassium voltage-gated channel subfamily KQT member 2 (Rattus norvegicus), O88943; 20 min; hits give low values;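 active = fluorescence ratio B-score at most minus 3 library SDs, with starting brightness B-score within 2 library SDs, cut at about -5.5 in these data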
Starred values were filed as active, the others as inactive; i = inactive; . = not tested or not shown. Most compounds without a hit are left out; they make up all but 1.6% or so of the library.

SMILES	KCNQ2 pot	KCNQ2 inh
Cc1ccc2c(c1)N(C(=O)CCC(=O)NCc1cccc(Br)c1)CC(C)O2 (centres undefined)	-7	-7*
N#CC1=C(c2ccc(-c3ccccc3)cc2)COC1=O	-5.7	-5.7*
Cc1ccccc1OCC(=O)NCCS(=O)(=O)N1CCN(c2ccc(F)cc2)CC1	.	i
CCCCOC(=O)Cn1c(=O)c2c(nc(Br)n2Cc2ccccc2)n(C)c1=O	-7.5	-7.5*
CC(C)(C)c1nc(SCC(=O)N2CCCC2)c2ccccc2n1	5.1	i
COc1ccc(OC)c(-c2cnc(OC(C)(C)C)nc2OC(C)(C)C)c1	-5.7	-5.7*
O=C(Nc1ccc2c(c1)OCO2)c1c[nH]c(=O)n(-c2ccc(F)cc2)c1=O	.	i
Cc1cc(C)c(C)c(N=Nc2nc3ccccc3n2C)c1C	.	i
CCN(CC)C(=O)C1=C(C)Nc2nc3ccccc3n2C1c1cccc(OC)c1 (centres undefined)	-7.7	-7.7*
CCN1CCSc2ccc(C(=O)NCc3cc(Br)ccc3OC)cc21	.	i
CC(=O)N1c2ccc(S(=O)(=O)NCC3CCC(C(=O)N4CC(C)CC(C)C4)CC3)cc2CC1C (centres undefined)	.	i
Cc1cc(N2CCCCC2)nc(SCC(=O)c2ccccc2)n1	.	i
O=S(=O)(c1ccc(N2CCC(c3ccc(Cl)cc3)=N2)cc1)N(CCO)CCO	1.8	i
CCOC(=O)c1cnc(-c2ccccc2)nc1C(F)(F)F	.	i
N=C1S/C(=C\c2ccco2)C(=O)N1c1ccc2c(c1)OCO2	.	i
COc1ccccc1N1CCN(C(=O)C(Sc2ccccc2)c2ccccc2)CC1 (centres undefined)	-5.7	-5.7*
COc1cc(Br)c(CN2C(=O)NC3(CCCCCC3)C2=O)cc1OC	2.3	i
CC(Sc1ccc(Cl)cc1)C(=O)Nc1ccc2c(c1)OCO2 (centres undefined)	0.31	i
CC(C)(C)NC(=O)C(=O)NNC(=O)c1ccc(C(C)(C)C)cc1	12*	i
O=C(N1CCCCC1)N1CCN(S(=O)(=O)c2ccccc2)CC1	.	i
Cc1c(NC(=O)Nc2cccc(C#N)c2)c(=O)n(-c2ccccc2)n1C	.	i
CC(C)(C)c1ccc(NC(=O)CCNC(=O)c2ccco2)cc1	0.29	i
O=C(C1=C[C@@H](C2CCCCC2)C[C@@H](OCCCCO)O1)N1CCN(Cc2ccccc2)CC1	-5.7	-5.7*
Cc1cccc(C)c1OCC(O)CN1CCc2ccccc2C1 (centres undefined)	.	i
O=C(CSc1nnc(NC(=O)c2ccccc2F)s1)NCC1CCCO1 (centres undefined)	.	i
SMILES	KCNQ2 pot	KCNQ2 inh
Cc1oc(-c2nc3ccccc3n2C)cc1C(=O)c1ccccc1	-6.6	-6.6*
O=C(CCS(=O)(=O)c1ccc(Br)cc1)NCc1ccco1	0.01	i
Cc1ccc(C)c(NC(=S)NNC(=O)c2cc3c(s2)CCC(C)C3)c1 (centres undefined)	11*	i
C=CCn1c(SCc2csc(C)n2)nc2sc3c(c2c1=O)CCC(C)C3 (centres undefined)	.	i
COc1ccc(C(=O)COC(=O)c2cc(S(=O)(=O)NCc3ccccc3)ccc2O)cc1	.	i
CC(C)=CC(=O)Nc1ccc(OCc2ccccc2)cc1	7.6*	i
COC(=O)C1CN(C(=O)C(C)Oc2ccc(C)c(C)c2)c2ccccc2O1 (centres undefined)	0.35	i
CSc1ccccc1C(=O)N(C)C(c1ccccc1)c1ccccc1	-5.7	-5.7*
O=C(NC12CC3CC(CC(C3)C1)C2)c1ccccc1	.	i
CCCn1c(N)c(N(CCOC)C(=O)CSCC(=O)Nc2ccc(OC)cc2)c(=O)[nH]c1=O	.	i
C=CCNc1nc2c(c(=O)[nH]c(=O)n2C)n1CCCc1ccccc1	1.9	i
Cc1cc(O)c(C(C[N+](=O)[O-])c2ccc(Cl)cc2)c(=O)o1 (centres undefined)	.	i
CC(C)(C)[C@H]1C=C(C(=O)NCc2nc3ccccc3[nH]2)O[C@@H](OCc2ccc(CO)cc2)C1	.	i
COC(=O)CC(c1ccc(OC)c(OC)c1)c1ccc(OC)c(OC)c1	.	i
CCOC(=O)C1=C(N)Oc2ccc3ccccc3c2C1c1ccc(O)cc1 (centres undefined)	-6.5	-6.5*
Cc1ccccc1NC(=O)C1C2/C=C\CCCCC21 (centres undefined)	5.4*	i
CSCC[C@H](NC(=O)[C@H]1CC[C@H](CNC(=O)[C@@H](N)Cc2ccccc2)CC1)C(=O)O	.	i
Cc1cc(/C=C2\C(=N)N3N=C(S(C)(=O)=O)SC3=NC2=O)c(C)n1Cc1ccccc1	1.2	i
CC(c1cccs1)N(C(=O)Nc1ccccc1)C1CCCCC1 (centres undefined)	-5.9	-5.9*
CCCCC(C(=O)NC1CCCC1)N(Cc1ccco1)C(=O)Cn1nnc(-c2ccc(F)cc2)n1 (centres undefined)	-7.2	-7.2*
CCOC(=O)N1CCN(C(=O)c2cccc(N3C(=O)NC4CC3(C)Oc3ccc(Cl)cc34)c2)CC1 (centres undefined)	.	i
O=C(c1ccc(Br)cc1)N1CCC(C(=O)N2CCN(c3ccccc3)CC2)CC1	1.5	i
C=C(C)Cn1c(=O)c2c(nc3n2CCCN3CCc2ccccc2)n(C)c1=O	1.2	i
O=C(c1ccco1)n1nc(-c2ccccc2)nc1NCc1ccco1	0.1	i
O=C(NCC(c1ccco1)N1CCOCC1)c1ccc(F)c(F)c1 (centres undefined)	2	i
SMILES	KCNQ2 pot	KCNQ2 inh
CCc1ccc(S(=O)(=O)/N=C2\C=C(Nc3ccc(C(=O)O)cc3)C(=O)c3ccccc32)cc1	3.1	i
N#CC1=C(SCC(=O)c2ccccc2)NC2=C(C(=O)CCC2)C1c1ccco1 (centres undefined)	1.6	i
O=C(N[C@H](C(=O)O)c1ccccc1)C1CCC(Cn2cnc3ccccc3c2=O)CC1 (some centres undefined)	.	i
O=C(COc1ccc(-c2nnc(N3CCCCC3)c3ccccc23)cc1)N1CCCCC1	.	i
CSCCC(NC(=O)c1ccc(Cl)cc1Cl)C(=O)OC1CCCCC1=O (centres undefined)	-8.1	-8.1*
CC(C)(C)C(=O)OCc1nc(-c2ccc(C(F)(F)F)cc2)cs1	-5.6	-5.6*
COc1cccc(OC)c1OCCCOc1c(OC)cccc1OC	.	i
CCOc1ccc(OCc2ccc(C(=O)N3CCc4ccccc4C3)o2)cc1	-6.1	-6.1*
Cc1ccc2c(c1)N(C(=O)CCC(=O)N1CCN(c3ccccc3)CC1)CCO2	0.01	i
O=C(CCc1ccccc1)NC1CCSC1=O (centres undefined)	0.52	i
COc1ccc(CC2(C)OC(c3ccc([N+](=O)[O-])cc3)=NN2C(C)=O)cc1 (centres undefined)	-6.2	-6.2*
CC1CCN(S(=O)(=O)c2cccc3cccnc23)CC1	.	i
O=[N+]([O-])c1ccc(N2CCC(=NOCc3ccc(Cl)cc3)CC2)cc1	-5.7	-5.7*
O=C1CC(c2cccc(Cl)c2)CC(O)=C1C=NC1CCCC1 (centres undefined)	-6.8	-6.8*
Cc1ccc(C)c(NC(=O)c2ccccc2C(=O)c2ccccc2)c1	-6	-6*
CSCc1ccc(C(=O)N2CCCC(Nc3ccc4c(c3)OCCO4)C2)o1 (centres undefined)	0.77	i
CCCCSc1nc(NCc2ccco2)c2c3c(sc2n1)COC(C)(C)C3	.	i
O=C(Nc1ccc(OCc2ccccc2)cc1)c1ccccc1	.	i
Cc1occc1C(=O)NCCCCNC(=O)c1ccoc1C	0.46	i
CC1(C)OC2OC(C(=O)N/N=C/c3ccccc3F)C3OC(C)(C)OC3C2O1 (centres undefined)	1.1	i
CCOc1cnn(-c2cc(Oc3ccc(C)cc3)ncn2)c(=O)c1Cl	0.83	i
Nc1ccc(C(=O)N/N=C2\CCCc3c2[nH]c2ccccc32)cc1	0.77	i
